From PubChem BioAssay
Pf growth 96h: P. falciparum growth inhibition at 96 hour, primary screen for plastid delayed-death inhibitors; P. falciparum luciferase reporter growth, 96 h; Potency, µM (series often up to 28.7 µM), usual class: inhibitors; hit rate 6.9% among 320,000; AID 504834
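Readout is luminescence from an integrated firefly luciferase in P. falciparum. Red cells, 2% hematocrit and 0.05% parasitemia final, were cultured with compound through two parasite generations (96 hours) at 37 C, 5% CO2.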
Sm TGR block: inhibitors of Schistosoma mansoni thioredoxin glutathione reductase | purified TGR, DTNB reduction, TNB absorbance 405 nm | hit rate 3% among 360,000 | Q962Y6 | Potency, µM (series often up to 114 µM), hits mostly inhibitors | AID 485364; note: nearly all actives have a fitted effect of over 60% in size
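Kinetic colorimetric format: TGR-catalysed, NADPH-driven DTNB reduction monitored via TNB absorbance. Enzyme dispensed at 20 nM; compound exposure 15 min at room temperature before reaction start.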
SARS PLP yeast: SARS-CoV PLP inhibition in yeast | Potency, µM (titrated, usually from 32.9 µM), hits mostly activators | S. cerevisiae expressing SARS-CoV PLpro, growth rescue | AID 485353 | hit rate 0.19% among 330,000; calls by dose curve; note: nearly all actives have a fitted effect of over 55% in size
Pf growth 48h: inhibits P. falciparum growth in the first generation, 48 h | P. falciparum luciferase growth in erythrocytes, 48 h | Potency, µM (top dose mostly 28.7 µM), usual class: inhibitors | hit rate 5.9% among 310,000 | AID 504832
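Luciferase-expressing parasites in RBCs, 2% Hct / 0.1% parasitemia final; RPMI 1640 + 0.5% Albumax; 37 C, 5% CO2, one generation; luminescence read-out, lower signal = inhibition.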
Of the large screens only hits and unclear results are named; the others gave an inactive call. Most compounds without a hit are left out; they make up all but 12% or so of the library. Unless noted, calls come from the whole dose curve; as a rule, active = well fitted curve in the direction sought with a large enough effect; inconclusive = small, poorly fitted or top-dose-only effect, or another doubt; inactive = no such curve, though single readings can be large; an effect the other way counts as inactive or inconclusive.

CCN(Cc1nc2ccccc2c(=O)[nH]1)C(=O)c1cccc(OCc2c(C)noc2C)c1	Pf growth 96h inconclusive, Pf growth 48h 6.6µM
Cc1ccccc1NS(=O)(=O)c1cc(C(=O)NCCC2=CCCCC2)ccc1Cl	Pf growth 96h inconclusive, Pf growth 48h inconclusive
COc1ccc(CCNC(=O)CSc2nc3[nH]ncc3c(=O)n2-c2ccccc2Br)cc1OC	Pf growth 48h inconclusive
c1ccc(-c2nc(NCCCn3ccnc3)c3ccccc3n2)cc1	Pf growth 96h 8.3µM, Pf growth 48h 3.7µM
CCCn1c(CN(C)Cc2ccccc2)nc2c1c(=O)n(C)c(=O)n2C	none
Cc1cc(Br)ccc1NC(=O)CN(C)C(=O)CN1C(=O)NC(C)(C2CC2)C1=O (stereo unspecified)	none
CCOC(=O)C1=C(C)N=C2SC(C(=O)OC)=CC(=O)N2C1c1cccc(OC)c1 (stereo unspecified)	Sm TGR block inconclusive, Pf growth 48h 7.4µM
COc1ccc([C@@H]2[C@@H]3C(=O)N(C(C)(C)C)C(=O)[C@@H]3[C@]3(Cc4ccc(Cl)cc4)C(=O)N(c4ccc(C)cc4)C(=O)N23)cc1	Pf growth 96h 6.6µM, Pf growth 48h 13µM
COc1cc(NS(=O)(=O)c2ccc(NC(=S)NC(=O)c3ccc(F)c(F)c3)cc2)nc(OC)n1	Sm TGR block 22µM
COc1ccc2[nH]c(S(=O)Cc3ncc(C)c(OC)c3C)nc2c1 (stereo unspecified)	Pf growth 96h 5.86µM (no result: Pf growth 48h)
CCOc1ccc(-n2cc(C(=O)N3CCC(C)CC3)c3cc(OC)c(OC)cc3c2=O)cc1	Pf growth 48h 9.28µM
Cc1ccc([N+](=O)[O-])c(OCC(=O)OCC(=O)c2ccccc2)c1	Pf growth 96h 0.93µM
COC(=O)c1c(-c2ccc(OC)cc2)sc2ccc(N3CCOCC3)cc12	none (no result: Pf growth 96h, Sm TGR block, Pf growth 48h)
CCNC(=O)/C(C#N)=C/c1c(N2CCN(Cc3ccc4c(c3)OCO4)CC2)nc2c(C)cccn2c1=O	Pf growth 96h 3.7µM, Pf growth 48h 7.4µM
Fc1ccc(CN2CCCN(Cc3nc(-c4ccc5c(c4)OCO5)no3)CC2)cc1	Sm TGR block inconclusive
CCOc1cc(/C=N/NC(=O)c2ccc(O)cc2)ccc1Oc1nc(Cl)ncc1F	Pf growth 48h inconclusive
CC(CNC(=O)c1nnc(Cc2ccc(F)cc2)o1)c1ccccc1 (stereo unspecified)	none (no result: Pf growth 96h, SARS PLP yeast, Pf growth 48h)
Cc1cc(C)n2c(Nc3ccc4c(c3)OCCO4)c(-c3ccco3)nc2n1	Pf growth 96h 12µM (no result: Pf growth 48h)
CCOCCCN1C(=O)c2[nH]nc(-c3ccccc3O)c2C1c1ccc(CC)cc1 (stereo unspecified)	none (no result: Pf growth 96h, SARS PLP yeast, Pf growth 48h)
CCN1C(=O)C(=C2C=C(C)OC(C)=C2)C(=O)N(CC)C1=S	none
O=C(Nc1cccc(-c2cn3c(n2)SCC3)c1)c1ccc(Br)o1	Pf growth 96h 0.74µM
Cn1c(=NC(=O)CS(=O)(=O)c2ccccc2)sc2cc([N+](=O)[O-])ccc21	Pf growth 96h inconclusive, Pf growth 48h 12µM
CCCCOc1ccc(C(=O)NCC(=O)NC2CCCCC2)cc1	none
Cc1ccccc1CS(=O)(=O)CCC(=O)NCCCN1CCN(c2ccccc2F)CC1	none
CCn1nc(CC(=O)O)c2ccccc2c1=O	none
CCOC(=O)C1=C(O)/C(=C\c2ccc(CNC(=O)C(=O)Nc3ccccc3)o2)N=C1C	Sm TGR block 8.9µM (no result: Pf growth 96h)
O=C(CN1C(=O)NC2(CCc3ccccc32)C1=O)c1ccccc1 (stereo unspecified)	none
CC1Cc2ccccc2N1C(=O)c1cc2sccc2n1Cc1ccc(F)cc1 (stereo unspecified)	Pf growth 96h inconclusive, Pf growth 48h 11.7µM
Cc1cc(C)n(Cc2ccc(C(=O)N/N=C/c3ccc(-c4ccc([N+](=O)[O-])cc4)o3)o2)n1	Pf growth 96h 5.22µM, Sm TGR block inconclusive
O=C(Cn1cc(S(=O)(=O)Cc2ccc(F)cc2)c2ccccc21)NCc1ccccc1Cl	none (no result: Pf growth 96h, SARS PLP yeast, Pf growth 48h)
Cc1ccc(/C=C2/C(=O)NC(=O)N(C)C2=O)cc1	none
CCOc1cc(C(=O)NCc2ccccc2)ccc1OCC(=O)N1CCOCC1	none
O=C(CN1CCN(Cc2cccc(Cl)c2)C1=O)NCc1ccc(F)cc1	none (no result: Pf growth 96h, SARS PLP yeast, Pf growth 48h)
CCCn1c(SCC(=O)N2c3ccccc3CCc3ccccc32)nc2c1c(=O)n(C)c(=O)n2C	Pf growth 48h 15µM
N#Cc1ccc(NC(=O)COCc2cc(-c3ccc4c(c3)OCO4)on2)cc1	none (no result: Pf growth 96h, SARS PLP yeast, Pf growth 48h)
CCOC(=O)c1oc2ccccc2c1NC(=O)CCl	Pf growth 96h inconclusive, Sm TGR block 5.62µM, Pf growth 48h inconclusive
CC(C)(C)C1CCc2sc(C(=O)NNC(=O)CCl)cc2C1 (stereo unspecified)	Pf growth 96h inconclusive, Sm TGR block 11.2µM, SARS PLP yeast inconclusive, Pf growth 48h inconclusive
CCCC(=O)O[C@]1(C(=O)CO)CC[C@H]2[C@@H]3CCC4=CC(=O)CC[C@]4(C)[C@H]3[C@@H](O)C[C@@]21C	none
C/C(=N/NC(=O)CNC(=O)c1ccc2c(c1)OCO2)c1ccc2c(c1)CCCC2	Pf growth 96h 3.3µM
CCc1sc(C(=O)Nc2cc(S(=O)(=O)N3CCOCC3)ccc2OC)cc1C	Pf growth 96h inconclusive, Pf growth 48h inconclusive
COCCNC(=O)CN(C(=O)c1ccc(N2CCCC2)nc1)c1ccc(Cl)cc1	Pf growth 96h inconclusive
CCCC(=O)N(CCc1ccc(OC)cc1)Cc1nc2ccccc2c(=O)[nH]1	Pf growth 96h 10µM (no result: Pf growth 48h)
O=C(O)CC1NC(=O)N(C2CCCCC2)C1=O (stereo unspecified)	Pf growth 96h 11.7µM
COc1cc(C(=O)NNC(=O)c2nn(C)c(=O)c3ccccc23)cc(OC)c1OC	none (no result: Pf growth 96h, Sm TGR block, Pf growth 48h)
Cc1nn(-c2ccccn2)c2c1C(=O)C(Br)CC2 (stereo unspecified)	Sm TGR block 2.5µM, Pf growth 48h inconclusive
CCCC(C)C(=O)OCC(=O)Nc1ccc(Br)cc1 (stereo unspecified)	Sm TGR block 45µM
CC[C@H](Cc1c(I)cc(I)c(N)c1I)C(=O)O	none (no result: Sm TGR block, SARS PLP yeast)
COc1ccc(-n2nc(C(=O)N(C)c3cc(C)ccc3C)c3c4ccccc4n(C)c3c2=O)cc1Cl	none (no result: Pf growth 96h, SARS PLP yeast, Pf growth 48h)
Cc1cccc(NS(=O)(=O)c2ccc(Cl)c(C(=O)Nc3ccccc3C)c2)c1	none (no result: Pf growth 96h, SARS PLP yeast, Pf growth 48h)
Cc1ccc(C)c(N2CCN(C(=O)c3cc4c(=O)oc5ccccc5c4s3)CC2)c1	Sm TGR block 89.1µM (no result: Pf growth 96h, SARS PLP yeast, Pf growth 48h)
Cc1cc(C)nc(-n2nc(C)cc2NC(=O)CN2CCCC(C)C2)n1 (stereo unspecified)	Sm TGR block 25µM, Pf growth 48h inconclusive
Cn1c(=O)n(C)c2cc(/C=N/NC(N)=S)ccc21	none
COc1ccc(C(C(=O)NCc2ccccc2)N(C(=O)Cn2nnc3ccccc32)c2ccc(OC)cc2)cc1 (stereo unspecified)	none (no result: Pf growth 96h, SARS PLP yeast, Pf growth 48h)
Cc1[nH]c2ccccc2c1C(=O)C(C)OC(=O)c1ccc(NC(=O)CC#N)cc1 (stereo unspecified)	Pf growth 96h 3.29µM, Pf growth 48h 3.7µM
COC(=O)c1nnn(-c2cccc(C)c2)c1C(=O)OC	none (no result: Pf growth 96h, SARS PLP yeast, Pf growth 48h)
CC(=O)Nc1ccc(S(=O)(=O)N2CCN(C(=O)c3ncoc3-c3cccc(F)c3)CC2)cc1	none
COc1ccc2c(C(=O)CCl)c[nH]c2c1	Pf growth 96h inconclusive, Sm TGR block 4.5µM, Pf growth 48h 15µM
